The values below come from PubChem BioAssay (NCI).

Each structure is given as a SMILES string. About 83,000 compounds went through this panel and 20% of them were active in at least one assay; those are over-represented in the sample as a whole.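 A percent growth of 40 corresponds to 60% growth inhibition; 0 means no net growth; -100 means all cells died. Active threshold: below 10.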 A number with no mark means an inactive call. Calls of active or inactive are those of the source.

The assay relates to HCC-2998 colon. Put plainly: NCI-60 one-dose screen, 48 h (100 = growth as untreated, 0 = no growth, -100 = all killed). To be noted: 10 µM unless noted.
`C=C(C)[C@@H]1CC[C@]2(C=O)CC[C@]3(C)[C@H](CC[C@@H]4[C@@]5(C)CCCNC(C)(C)[C@@H]5CC[C@]43C)[C@@H]12`: the growth was 41.6%.

On to `COc1cc(OC)cc(C2C3=C(COC3=O)Nc3cc(OC)ccc32)c1` (configuration not stated), for which the growth is 1.15% (active).

Turning to `CN1CCN(C(=O)[C@]2(C)CC[C@]3(C)CC[C@]4(C)C(=CC(=O)[C@@H]5[C@@]6(C)CCC(=O)NC(C)(C)[C@@H]6CC[C@]54C)[C@@H]3C2)CC1`, the growth is 113%.

On to `COc1cc(C2CC(c3cccc(Nc4ccncc4)c3)=NN2c2cc(Cl)cc(Cl)c2)cc(OC)c1OC` (configuration not stated), for which the growth is -60.4% (active).

In the case of `COc1ccc(-c2ncc(-c3ccccc3)[nH]2)cc1OC`, the growth was 120%.

As to `CC(C)(C)OC(=O)N1C/C(=C\c2ccoc2)C(=O)/C(=C/c2ccoc2)C1`, the growth was 98.9%.

With `Cc1ccc2nc3c(cc2c1)CSc1nnc(-c2ccc[nH]c2=S)n1N3`, the growth was 107%.

`COc1ccc(Nn2c(SCC(=O)Nc3nc(-c4ccc(Cl)cc4)cs3)nc(C)c2C)cc1`: the growth is 54.2%.

Turning to `C=C(C)[C@@H]1CC[C@]2(C(=O)NCCCN(CCC#N)CCC#N)CC[C@]3(C)[C@H](CC[C@@H]4[C@@]5(C)CCC(=O)C(C)(C)[C@@H]5CC[C@]43C)[C@@H]12`, the growth was 108%.

As for `Cc1ccc(C2CC(c3cccc(Nc4ccncc4)c3)=NN2c2ccc(Cl)cc2)cc1` (configuration not stated), the growth was -93.4% (active).

On to `COc1cc(NCCCN(CC(C)C)C2CCCC2)c2ncccc2c1`, for which the growth was 92.4%.

For the compound `COc1ccc(Cn2nc3c(c2-c2cc(OC)c(OC)c(OC)c2)-c2oncc2CC3)cc1`, the growth is 77.5%.
